Read-out in assay [1]: Tissue Factor, F3 (gene 2152)
The assay is described as follows: BSK_CASM3C_TissueFactor: BioMAP Diversity Plus: CASM3C Assay for Tissue Factor Biomarker Activity (AID 2283052).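 Also: cell surface tissue factor protein level read by ELISA.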 The note with it: primary human coronary artery smooth muscle cells; actives raise or lower the signal.

Read-out in assay [2]: Interferon-gamma inducible Protein 10 (IP10), CXCL10 (gene 3627)
The experiment in a line: BSK_hDFCGF_IP10: BioMAP Diversity Plus: hDFCGF Assay for Interferon-gamma inducible Protein 10 (IP10) Biomarker Activity (AID 2283053). The following applies: primary human foreskin fibroblasts; actives raise or lower the signal. An outline of the steps: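 Cells: human dermal foreskin fibroblasts. Exposure: 24 h post-dosing. Detection: IP-10 ELISA, with values expressed against DMSO controls and fitted in both directions.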

Read-out in assay [3]: Urokinase-type plasminogen activator receptor (uPAR), PLAUR (gene 5329)
The experiment in a line: BSK_CASM3C_uPAR: BioMAP Diversity Plus: CASM3C Assay for Urokinase-type plasminogen activator receptor (uPAR) Biomarker Activity (AID 2283054).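 Also: cell-surface uPAR protein level quantified by ELISA.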 The following applies: primary human coronary artery smooth muscle cells; actives raise or lower the signal.

Read-out in assay [4]: Vascular cell adhesion molecule 1 (VCAM1), VCAM1 (gene 7412)
The experiment in a line: BSK_CASM3C_VCAM1: BioMAP Diversity Plus: CASM3C Assay for Vascular cell adhesion molecule 1 (VCAM1) Biomarker Activity (AID 2283055).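 Also: VCAM-1 protein level quantified by ELISA on the cells.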 The following applies: primary human coronary artery smooth muscle cells; actives raise or lower the signal.

Read-out in assay [5]: Collagen III, COL3A1 (gene 1281)
The experiment in a line: BSK_hDFCGF_CollagenIII: BioMAP Diversity Plus: hDFCGF Assay for Collagen III Biomarker Activity (AID 2283056). The note with it: primary human foreskin fibroblasts; actives raise or lower the signal. The gist of the method:
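ELISA read-out of collagen III from human skin fibroblast cultures sampled 24 h post-dosing. Values were derived by bidirectional fitting relative to the DMSO vehicle control.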

Read-out in assay [6]: Epidermal growth factor receptor (EGFR), EGFR (gene 1956)
The experiment in a line: BSK_hDFCGF_EGFR: BioMAP Diversity Plus: hDFCGF Assay for Epidermal growth factor receptor (EGFR) Biomarker Activity (AID 2283057). The note with it: primary human foreskin fibroblasts; actives raise or lower the signal. The gist of the method:
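Dosing human primary skin fibroblasts, then measuring surface EGFR by ELISA at 24 h, gives the endpoint; gains and losses relative to DMSO were fitted in both directions.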

Read-out in assay [7]: Interleukin-8 (IL8), CXCL8 (gene 3576)
The assay is described as follows: BSK_hDFCGF_IL8: BioMAP Diversity Plus: hDFCGF Assay for Interleukin-8 (IL8) Biomarker Activity (AID 2283058). The note with it: primary human foreskin fibroblasts; actives raise or lower the signal. An outline of the steps:
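Cells used are human skin primary fibroblasts. Chemical is added, cultures run 24 h, then IL-8 is quantified by ELISA, and gain or loss versus DMSO control is fitted in both directions.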

A short description of assay [8]: BSK_hDFCGF_Proliferation: Cell Proliferation Assessment in the BioMAP Diversity Plus: hDFCGF Assay (AID 2283059).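 Also: curves fitted for both rise and fall of signal versus DMSO baseline.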 The following applies: primary human foreskin fibroblasts. An outline of the steps:
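Sub-confluent human foreskin fibroblast cultures receive test chemical […]. Relative cell number is quantified by sulforhodamine B staining (0.1%, after 10% TCA fixation) at 560 nm, with bidirectional fitting referenced to DMSO.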

Read-out in assay [9]: Macrophage colony-stimulating factor (MCSF), CSF1 (gene 1435)
The experiment in a line: BSK_hDFCGF_MCSF: BioMAP Diversity Plus: hDFCGF Assay for Macrophage colony-stimulating factor (MCSF) Biomarker Activity (AID 2283060). The note with it: primary human foreskin fibroblasts; actives raise or lower the signal. An outline of the steps: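 Primary human foreskin fibroblasts dosed with chemical; 24 h later, M-CSF quantified by ELISA; curves fitted in both directions vs DMSO negative control.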

A short description of assay [10]: BSK_hDFCGF_SRB: Viability Assessment in the BioMAP Diversity Plus: hDFCGF Assay (AID 2283061).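 Also: cells exposed to compound for 24 h before the read.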 The following applies: primary human foreskin fibroblasts. An outline of the steps:
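Readout is SRB absorbance at 560 nm, reflecting total protein in parallel cultures of human foreskin fibroblasts harvested 24 h after chemical dosing. Activity was fitted bidirectionally relative to DMSO.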

Read-out in assay [11]: TIMP metallopeptidase inhibitor 1 (TIMP1), TIMP1 (gene 7076)
The assay is described as follows: BSK_hDFCGF_TIMP1: BioMAP Diversity Plus: hDFCGF Assay for TIMP metallopeptidase inhibitor 1 (TIMP1) Biomarker Activity (AID 2283062). The following applies: primary human foreskin fibroblasts; actives raise or lower the signal. An outline of the steps:
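Human skin fibroblasts (primary), hDFCGF system; compound exposure 24 h; TIMP-1 by ELISA; bidirectional fit vs DMSO negative control; overt cytotoxicity by SRB in parallel wells.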

Read-out in assay [12]: Monokine induced gamma interferon (MIG), CXCL9 (gene 4283)
The assay is described as follows: BSK_hDFCGF_MIG: BioMAP Diversity Plus: hDFCGF Assay for Monokine induced gamma interferon (MIG) Biomarker Activity (AID 2283063). The following applies: primary human foreskin fibroblasts; actives raise or lower the signal. An outline of the steps: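 Chemicals were added to primary human foreskin fibroblast cultures, which were sampled 24 h later. MIG levels were then quantified by ELISA and responses fitted in both directions relative to DMSO.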

Read-out in assay [13]: Matrix Metallopeptidase 1 (MMP1), MMP1 (gene 4312)
The experiment in a line: BSK_hDFCGF_MMP1: BioMAP Diversity Plus: hDFCGF Assay for Matrix Metallopeptidase 1 (MMP1) Biomarker Activity (AID 2283064). The note with it: primary human foreskin fibroblasts; actives raise or lower the signal. An outline of the steps:
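ELISA read-out of MMP1 from human foreskin fibroblasts (primary skin cells), 24 h post-dose. Gain or loss of signal was fitted bidirectionally versus DMSO negative control; cytotoxicity was checked by SRB in parallel cultures.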

Read-out in assay [14]: Vascular cell adhesion molecule 1 (VCAM1), VCAM1 (gene 7412)
The assay is described as follows: BSK_hDFCGF_VCAM1: BioMAP Diversity Plus: hDFCGF Assay for Vascular cell adhesion molecule 1 (VCAM1) Biomarker Activity (AID 2283065).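 As to AC50: VCAM-1 protein level quantified by ELISA after 24 h chemical exposure.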 The note with it: primary human foreskin fibroblasts; actives raise or lower the signal. The gist of the method: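 Human foreskin fibroblast primary cells, chemical exposure 24 h; VCAM-1 by ELISA; bidirectional fit, DMSO = negative control/baseline.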

Read-out in assay [15]: Plasminogen activator inhibitor-1 (PAI1), SERPINE1 (gene 5054)
The assay is described as follows: BSK_hDFCGF_PAI1: BioMAP Diversity Plus: hDFCGF Assay for Plasminogen activator inhibitor-1 (PAI1) Biomarker Activity (AID 2283066). The following applies: primary human foreskin fibroblasts; actives raise or lower the signal. The gist of the method:
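Fibroblasts from human foreskin were treated with test chemical. After 24 h, PAI-1 was measured by ELISA. Activity was fitted in both directions relative to DMSO.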

Read-out in assay [16]: Intercellular Adhesion Molecule 1 (ICAM1), ICAM1 (gene 3383)
The assay is described as follows: BSK_KF3CT_ICAM1: BioMAP Diversity Plus: KF3CT Assay for Intercellular Adhesion Molecule 1 (ICAM1) Biomarker Activity (AID 2283067). The note with it: primary human keratinocytes with fibroblasts; actives raise or lower the signal. An outline of the steps:
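ICAM-1 levels are measured by ELISA 24 h after dosing a primary human co-culture of keratinocytes and foreskin fibroblasts. Activity in either direction is fitted relative to DMSO vehicle.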

Read-out in assay [17]: Interferon-gamma inducible Protein 10 (IP10), CXCL10 (gene 3627)
The experiment in a line: BSK_KF3CT_IP10: BioMAP Diversity Plus: KF3CT Assay for Interferon-gamma inducible Protein 10 (IP10) Biomarker Activity (AID 2283068). The note with it: primary human keratinocytes with fibroblasts; actives raise or lower the signal. An outline of the steps: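 ELISA read-out of IP-10 after 24 h chemical dosing of human skin primary co-culture (keratinocytes, foreskin fibroblasts). Gain or loss of signal relative to DMSO, bidirectional curve fit.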

Assay [18] in a line: BSK_KF3CT_SRB: Viability Assessment in the BioMAP Diversity Plus: KF3CT Assay (AID 2283069).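 Also: total protein by sulforhodamine B staining as a cytotoxicity measure; read 24 h after compound addition; fitted for both signal gain and loss against DMSO baseline.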 The note with it: primary human keratinocytes with fibroblasts. The gist of the method: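 SRB read-out at 560 nm (0.1% stain, TCA-fixed cells) gauges overt cytotoxicity in a human skin keratinocyte–fibroblast co-culture 24 h post-dosing. Signal change was fitted bidirectionally relative to DMSO control.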

Read-out in assay [19]: Interleukin-1 alpha (IL1a), IL1A (gene 3552)
The assay is described as follows: BSK_KF3CT_IL1a: BioMAP Diversity Plus: KF3CT Assay for Interleukin-1 alpha (IL1a) Biomarker Activity (AID 2283070). The following applies: primary human keratinocytes with fibroblasts; actives raise or lower the signal. The gist of the method:
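Primary skin co-culture (keratinocytes, foreskin fibroblasts), 24 h exposure; ELISA for IL-1a; bidirectional curve fit vs DMSO.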

Read-out in assay [20]: TIMP metallopeptidase inhibitor 2 (TIMP2), TIMP2 (gene 7077)
The assay is described as follows: BSK_KF3CT_TIMP2: BioMAP Diversity Plus: KF3CT Assay for TIMP metallopeptidase inhibitor 2 (TIMP2) Biomarker Activity (AID 2283071). The note with it: primary human keratinocytes with fibroblasts; actives raise or lower the signal. An outline of the steps:
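Chemicals were dosed onto human skin primary co-cultures of keratinocytes and foreskin fibroblasts, and TIMP-2 was measured by ELISA after 24 hours. Activity in either direction was fitted relative to DMSO.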

The source made the active and inactive calls. The calls were made as follows: active = hit-call score of the fitted dose curve at least 0.9, where 1 is the maximum; inactive = score below 0.9.

Regarding `CNC(=O)Oc1cccc(N=CN(C)C)c1`, the result in assay [1], in assay [3], in [4], in assay [5], in assay [6] and in [7] was inactive. In addition, the result in [10], in assay [11], in [13], in assay [15], in assay [16] and in [17] was inactive. In addition, the outcome in [18] and in [19] was inactive. Also, the concentration at half-maximal activity (AC50) is 15.2 µM (active) in [2]; 24.2 µM (active) in assay [8]; 15.9 µM (active) in assay [9]; 15.4 µM (active) in [12]; 8.35 µM (active) in [14].
With `CC1(c2ccc(Oc3ccccc3)cc2)OC(=O)N(Nc2ccccc2)C1=O` (stereo not given), the outcome in assay [1], in assay [2], in [5], in [6], in assay [7] and in assay [8] was inactive. The outcome in [9], in [10], in assay [11], in assay [12], in assay [13] and in assay [14] was inactive. The result in assay [15], in assay [16], in assay [17], in assay [18] and in assay [19] was inactive. In addition, the AC50 is 5.52 µM (active) in assay [3] and 18 µM (active) in assay [4].
Consider `CC(C)(C)C(O)C(Oc1ccc(Cl)cc1)n1cncn1` (stereo not given), for which the result in assay [1], in assay [2], in assay [3], in [4], in assay [5] and in assay [6] was inactive. For the same compound, the result in assay [7], in [9], in [10], in assay [11], in assay [12] and in [13] was inactive. Moreover, the result in assay [14], in assay [15], in [16], in [17], in assay [18] and in assay [19] was inactive.
For the compound `CC(C)OC(=O)Nc1cccc(Cl)c1`, the outcome in [1], in assay [2], in assay [3], in assay [4], in [5] and in assay [6] was inactive. Further, the result in assay [7], in assay [8], in [9], in assay [10], in [11] and in assay [12] was inactive. The outcome in [13], in assay [14], in assay [15], in assay [16], in [17] and in assay [18] was inactive. For the same compound, the result in assay [19] and in assay [20] was inactive.
`O=S1OCC2C(CO1)C1(Cl)C(Cl)=C(Cl)C2(Cl)C1(Cl)Cl` (stereo not given): the result in [1] and in assay [6] was inactive. Moreover, the AC50 in assay [2] is 29.5 µM (active); in [3], 36.6 µM (active); in assay [4], 25.8 µM (active); in assay [5] it was 22.5 µM (active); in [7], 33.8 µM (active); in assay [8], 23.2 µM (active). Besides, the AC50 is 24.2 µM (active) in [9]; 26.7 µM (active) in assay [10]; 32 µM (active) in assay [11]; 37.6 µM (active) in [12]; 36.7 µM (active) in assay [13]; 33.5 µM (active) in assay [14]. Besides, the AC50 in assay [16] was 31.9 µM (active); in assay [17], 29.9 µM (active); in assay [18] it was 29.5 µM (active); in [19], 29.1 µM (active); in assay [20], 26.9 µM (active).
Turning to `Cc1[nH]c(=O)n(C(C)(C)C)c(=O)c1Cl`, the outcome in [1], in assay [2], in assay [3], in assay [4], in assay [5] and in assay [6] was inactive. For the same compound, the result in assay [7], in assay [8], in assay [9], in [10], in [11] and in assay [12] was inactive. For the same compound, the result in assay [13], in [14], in [15], in [16], in assay [17] and in assay [18] was inactive. Moreover, the outcome in assay [19] and in assay [20] was inactive.

The term AC50 denotes the concentration at which the activity in the assay is half-maximal.

These data come from PubChem BioAssay (EPA / NIEHS).
